Hits are enriched below; roughly 13% of the tested compounds scored in any of these assays.
miR-21 act – qHTS Assay for Modulators of miRNAs and/orActivators of miR-21. HeLa miR-21 FLuc reporter, luciferase, 48 h. Potency, µM (top dose mostly 38.3 µM), most hits filed as activators. 340,000 tested, under 10 active. AID 2288, 2010;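 also: miR-21 action dims this reporter so a rising signal means less miR-21 action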
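HeLa cells endogenously expressing miR-21, stably carrying CMV-driven firefly luciferase with a downstream miR-21 binding site, 2000 cells/well. Titrations up to approximately 40 uM, 48 hours; luciferase luminescence read.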
G9a block – qHTS Assay for Inhibitors of Histone Lysine Methyltransferase G9a; Histone-lysine N-methyltransferase EHMT2 (Homo sapiens), Q96KQ7; 8.8% of 350,000 active; Potency, µM (titrated, usually from 102 µM), actives largely listed as inhibitors; G9a H3K9 monomethylation, AlphaScreen, 2 h; also: nearly all actives have a fitted effect of over 75% in size
Target sequence (Q96KQ7 913-1193 limits assumed): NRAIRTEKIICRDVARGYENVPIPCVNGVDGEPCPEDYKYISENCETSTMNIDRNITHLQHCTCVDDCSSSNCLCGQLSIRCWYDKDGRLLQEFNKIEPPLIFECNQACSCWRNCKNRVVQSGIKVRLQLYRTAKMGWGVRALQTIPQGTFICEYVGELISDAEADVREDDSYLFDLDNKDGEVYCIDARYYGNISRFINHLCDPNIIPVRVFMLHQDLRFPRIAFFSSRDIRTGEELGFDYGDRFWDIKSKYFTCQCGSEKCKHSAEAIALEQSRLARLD
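Signal arises when biotinylated H3K9 peptide, once monomethylated, bridges streptavidin donor and antibody-captured acceptor beads. Enzyme at 20 nM was preincubated 15 min with test compounds; peptide 500 nM and SAM 20 uM then reacted for 2 h.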
Lamin A splicing – qHTS Assay for Modulators of Lamin A Splicing; Potency, µM (highest dose often 46.1 µM), actives largely listed as inhibitors; 0.01% of 200,000 active; HeLa LMNA splicing GFP/RFP minigene ratio, 48 h; active = well fitted inhibition curve with a large enough effect in the signal ratio, with a control signal flat, not every such curve was filed as active; inconclusive = small, poorly fitted or top-dose-only effect, or effect the other way, or a change in a side signal; the % refers to the signal ratio
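Read-out is the ratio of GFP to DsRed2 object intensity, acquired by 488 nm laser-scanning cytometry on HeLa lamin A-EGFP minigene reporter cells. Compound incubation 48 hrs at 37 °C in Opti-MEM with 2% FBS; DMSO 0.5% final.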
KDM4E inh – qHTS Assay for Inhibitors of Human Jumonji Domain Containing 2E (JMJD2E). Lysine-specific demethylase 4E (Homo sapiens), B2RXH2. JMJD2E catalytic domain, FDH-coupled NADH fluorescence (FDH is formaldehyde dehydrogenase). Potency, µM (series often up to 57.1 µM), actives largely listed as inhibitors. 1.6% of 230,000 active. AID 2147, 2009; active = well fitted inhibition curve with a large enough effect, not every such curve was filed as active; inconclusive = small, poorly fitted or top-dose-only effect, or another doubt; inactive = no such curve, though single readings can be large or run the other way; also: nearly all actives have a fitted effect of over 50% in size
Target sequence (B2RXH2 1-337 limits assumed): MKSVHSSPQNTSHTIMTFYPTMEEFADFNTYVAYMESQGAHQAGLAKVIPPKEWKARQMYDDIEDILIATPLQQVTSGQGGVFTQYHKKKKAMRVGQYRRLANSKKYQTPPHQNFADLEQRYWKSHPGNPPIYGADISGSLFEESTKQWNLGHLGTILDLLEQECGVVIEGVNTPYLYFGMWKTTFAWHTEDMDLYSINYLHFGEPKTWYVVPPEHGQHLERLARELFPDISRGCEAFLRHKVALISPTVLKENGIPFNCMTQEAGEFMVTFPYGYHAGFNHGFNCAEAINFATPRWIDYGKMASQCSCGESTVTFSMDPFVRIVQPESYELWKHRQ
Sfp inh – qHTS Assay for Inhibitors of Bacillus subtilis Sfp phosphopantetheinyl transferase (PPTase); 4'-phosphopantetheinyl transferase ffp (Bacillus subtilis), Q9F4F7; Biochemical Sfp PPTase activity, qHTS; 3.5% of 310,000 active; AID 1490, 2009; Potency, µM, hits mostly inhibitors;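 also: the enzyme is Sfp with the accession as filed and its product quenches rhodamine fluorescence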
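After 15 min at room temperature with compound, 15 nM Sfp received 5 uM rhodamine-CoA plus 12.5 uM BHQ-2-ybbR (50 mM Hepes pH 7.6, 10 mM MgCl2). Rate came from the fluorescence difference over 30 min, ex 525/em 598 nm.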
ALDH1A1 block – qHTS Assay for Inhibitors of Aldehyde Dehydrogenase 1 (ALDH1A1) | Purified ALDH1A1, NADH fluorescence, propionaldehyde substrate | Potency, µM (highest dose often 75.3 µM), most hits filed as inhibitors | 7.3% of 220,000 active; active = well fitted inhibition curve with a large enough effect, not every such curve was filed as active; inconclusive = small, poorly fitted or top-dose-only effect, or another doubt; inactive = no such curve, though single readings can be large or run the other way
Hits are given with their value; n = inactive; u = inconclusive; x = no result given; [ ] = remark or other dose. Unless noted, calls follow the shape of the dose curve; as a rule, active = well fitted curve in the direction sought with a large enough effect; inconclusive = small, poorly fitted or top-dose-only effect, or another doubt; inactive = no such curve, though single readings can be large; an effect the other way counts as inactive or inconclusive.

SMILES	miR-21 act	G9a block	Lamin A splicing	KDM4E inh	Sfp inh	ALDH1A1 block
COc1ccc(OC)c(NC(=O)c2ccc3c(=O)n(CCc4ccccc4)c(=S)[nH]c3c2)c1	n	n	n	n	n	n
O=C1N/C(=C/c2ccc(N3CCOCC3)o2)C(=O)N1c1ccccc1	n	10µM	u	n	n	7.08µM
CCN1CCC(Nc2ccnc3cc(Cl)ccc23)CC1	n	32µM	x	u	n	u
O=S(=O)(c1ccccc1)c1nc(-c2ccccc2)oc1N1CCN(c2cccc(Cl)c2)CC1	n	n	x	x	x	x
CC(C)CCNC(=O)c1cnc2sc(N3CCCCC3)nn2c1=O	n	n	x	x	x	x
Cc1ccc(/C(O)=C2/C(=O)C(=O)N(c3ccccn3)C2c2ccc([N+](=O)[O-])cc2)cc1 (stereo not drawn)	n	71µM	x	x	n	x
CN(Cc1cccc(F)c1)C(=O)c1ccccc1Sc1ccccc1C#N	n	n[12.7 µM]	x	x	n	x
CCOc1cc(/C=C(/C#N)c2nc3ccccc3[nH]2)ccc1OCc1ccc(C(=O)O)o1	n	71µM	n	n	n	u
Cc1cc(=O)n2nc(N3CCC(C(=O)Nc4ccc(Br)cc4F)CC3)sc2n1	n	n	x	x	x	x
CCCOc1ccc(Cc2nn3c(=O)/c(=C/c4ccco4)sc3nc2=O)cc1	n	u	u	n	50.1µM	n
CN(c1ccccc1)c1nc(N)c([N+](=O)[O-])c(N2CCCCC2)n1	n	u	x	n	n	x
COc1ccc(C(=O)Nc2ccccc2)cc1[N+](=O)[O-]	x	x	x	x	x	20µM
COc1cc(-c2noc(-c3ccc(NCC4CCCO4)c([N+](=O)[O-])c3)n2)cc(OC)c1OC (stereo not drawn)	n	n	x	x	x	x
O=C(O)c1c2c(nc3ccccc13)/C(=C/c1ccc(O)cc1)CC2	n	22µM	n	u	n	u
COc1ccc(C)cc1NC(=O)C1CCN(S(=O)(=O)c2ccc3c(c2)NC(=O)CO3)CC1	n	x	x	x	n	x
CC1CCc2c(sc(N)c2C(=O)OC(C)C)C1 (stereo not drawn)	n	u	n	n	u	11µM
O=C(CNC(=O)c1ccccc1)OCC(=O)N1c2ccccc2Sc2ccccc21	n	n	n	n	n	n
COC(=O)C/C=C/[C@@H](C)[C@@H](/C=N/O[C@@H](C)c1cn([C@H](CO)Cc2ccccc2)nn1)NS(=O)(=O)c1ccc(C)cc1	n	u	n	n	n	17.8µM
CC1CCCN(c2nc3c(c(=O)[nH]c(=O)n3C)n2Cc2ccccc2Cl)C1 (stereo not drawn)	n	n	n	n	u	10µM
CN1CCN(C2CCN(c3cccc(Cl)c3)CC2)CC1CCO (stereo not drawn)	n	n	x	x	n	x
Cc1cc(O)c(C=Nc2ccc(Cl)cn2)c(=O)o1	n	n[12.7 µM]	n	u	u	u
C=CCN1C(=O)S/C(=C\c2ccc(N3CCOCC3)cc2C)C1=O	n	n[12.7 µM]	u	n	n	0.89µM
COCCNC(=O)CN1C(=O)COc2ccc(S(=O)(=O)N3CCOCC3)cc21	n	n	x	x	x	x
Cc1ccc(C)c(NC(=O)Cn2cc(C(=O)C3CCCCC3)c3ccccc32)c1	n	n	x	x	x	x
Cc1ccc(C(=O)Nc2cccc(O)c2)cc1S(=O)(=O)N1CCCCCC1	n	n	x	x	n	x
SMILES	miR-21 act	G9a block	Lamin A splicing	KDM4E inh	Sfp inh	ALDH1A1 block
O=C(c1ccc(-c2ccc([N+](=O)[O-])cc2)o1)N1CCCC(C(F)(F)F)C1 (stereo not drawn)	x	14.1µM	x	x	x	x
COC(=O)/C(N=Nc1cccc(C(F)(F)F)c1)=C(\C)O	n	n	u	n	n	n
CCn1cc(C(=O)N2CCN(c3ccc(OC)cc3)CC2)c(=O)c2cc(S(=O)(=O)N(C)C3CCCCC3)ccc21	n	n	x	x	x	x
CC(C)c1ccc(C2c3c(oc4ccc(Cl)cc4c3=O)C(=O)N2CCCN2CCOCC2)cc1 (stereo not drawn)	n	n	x	x	x	x
CCOc1ccc(C(C)=O)cc1CSc1nc(C)cc(C)n1	n	x	x	n	n	4µM
O=C(Nc1nc2n(n1)C(c1ccccc1)C=C(c1ccccc1)N2)c1ccco1 (stereo not drawn)	n	22µM	n	u	56µM	u
CC1SC(c2ccc(Cl)cc2Cl)NC1=O (stereo not drawn)	n	n	n	n	n	n
CCCc1cc(C(=O)Nc2sc3c(c2C(=O)OCC)CCCC3)no1	n	n	n	n	n	n
O=C(Cn1c2ccccc2c(=O)c2ccccc21)Nc1cccc(F)c1	n	n	n	u	n	u
O=C(NNc1cc(Br)c(O)c(Br)c1)c1ccccc1	n	5µM	n	n	n	18µM
CCCC(=O)Nc1cc(S(=O)(=O)N(CC)CC)ccc1Cl	n	u	n	n	n	13µM
Cc1ccc(N=Cc2cccc(O)c2O)c(C)c1	n	u	u	14µM	3.5µM	u
c1ccc(Cn2nnnc2C(c2ccccc2)N2CCN(c3nc4ccccc4s3)CC2)cc1 (stereo not drawn)	n	n	n	n	n	11µM
COc1ccc(CCNC(=O)c2c(O)c3ccccc3n(C)c2=O)cc1	n	n	x	x	n	x
C=CCn1c(SCCN2C(=O)c3ccccc3C2=O)nc2scc(-c3ccccc3)c2c1=O	n	n	n	n	n	n
COc1ccc(-n2cc(C(=O)O)c(=O)cc2C)cc1	n	45µM	u	n	n	n
Cn1c(COc2ccccc2O)[n+](C)c2ccccc21	n	n	x	x	n	x
COc1ccc(NS(=O)(=O)c2ccc(NC(=S)NC(=O)c3ccc(Br)cc3)cc2)nn1	n	17.8µM	u	n	n	u
C/C=C/C=C/C(=O)[C@@H]1[C@@H]([C@]2(C)OC(=O)C(C)=C2O)[C@H]2/C(=C(O)/C=C/C=C/C)C(=O)[C@]1(C)C(=O)C2(C)O (stereo partly drawn)	n	u	x	u	50µM	x
COc1ccc(-c2nnc(SCc3cc(C)ccc3C)n2N)cc1	n	n[12.7 µM]	n	n	n	22µM
COC(=O)c1c(-c2ccco2)csc1NC(=O)C1CC=CCC1C(=O)O (stereo not drawn)	n	u	n	n	12.6µM	12.6µM
CC(C)CCN(C(=S)NC(=O)C1CCCCC1)c1c(N)n(Cc2ccccc2)c(=O)[nH]c1=O	n	n	n	n	n	25.1µM
COc1ccc(NC(=O)CCCOc2cc(=O)n(C)c3ccccc23)c(OC)c1	n	n	x	x	x	x
CCCCC(=O)NNC(=O)N1c2ccccc2Sc2ccccc21	n	u	x	x	n	x
Cn1c(=S)[nH]c2ccccc21	n	8.91µM	n	n	n	n

Assay outcomes deposited in PubChem by National Center for Advancing Translational Sciences (NCATS).
